Experimental findings from PubChem BioAssay (NCI) are described below.

The panel holds about 83,000 compounds, 20% with a hit somewhere; the sample as a whole holds those more often.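 Plates (96-well) were seeded with cells, treated with compound at one concentration, and incubated for 48 hours before percent growth was determined.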 Values without a mark were called inactive. Active and inactive are the calls of the source. Rule for the calls: active = growth percent below 10; inactive = the rest.

For this assay, the system named is MDA-MB-468 breast. In words: NCI-60 one-dose screen, 48 h (100 = growth as untreated, 0 = no growth, -100 = all killed). The note with it: 10 µM unless noted.
With `CC(=O)[C@@H]1CC[C@]2(CO)CC[C@]3(C)[C@H](CC[C@@H]4[C@@]5(C)CCCNC(C)(C)[C@@H]5CC[C@]43C)[C@@H]12`, the growth was 106%. Then `COc1ccc(C(=O)/C=C/c2ccc(/C=C/c3cc(OC)c(OC)c(OC)c3)cc2)cc1`, with 51.9%; and `Cc1cc(Cl)c2c(N(C)C)cccc2n1`, with 77.4%; and `N#Cc1c(-c2ccccc2)cc(-c2c[nH]c3ccccc23)nc1-c1c[nH]c2ccccc12`, with 93%. Then `Cc1nnc(-c2ccc3c(c2)nc(/C=C/c2ccccc2)n3C2CCCCC2)o1`, with 91.3%; and `O=S(=O)(Nc1ccccc1)c1ccc(C2CC3(Cl)C(Cl)=C(Cl)C2(Cl)C3(Cl)Cl)cc1` (stereo not given), with 62.2%; and `O=c1c(CNc2ccc(S(=O)(=O)Nc3nccs3)cc2)coc2ccccc12`, with 92.9%. The same measure for `Fc1ccccc1-c1cnn2cc(-c3ccccc3)cnc12`: 124%. With `Cc1ccc(CNc2c3ccccc3nc3cc(NC(=O)CCN4CCCC4)ccc23)cc1`, the growth was -29.3% (active). Then `C[C@@H]1NC(=O)[C@H](Cc2ccccc2)N(Cc2cccnc2)C1=O`, with 108%; and `CC(C)(CO)N(CCO)CCO`, with 95.1%. The same measure for `CC(C)CCSc1nc(-c2ccc(F)cc2)c(C#N)c(N2CCN(C)CC2)n1`: 98.3%; for `O=C(/C=C/c1ccc(F)cc1)c1ccc(NC(=O)N2CCN(c3cc4c(cc3F)c(=O)c(C(=O)O)cn4C3CC3)CC2)cc1`: 68.3%. Then `COc1ccc(OC)c(/C=N/Nc2ncnc3c2c(C)nn3C)c1`, with 106%; and `COc1cccc(/C=C/c2c(C(=O)O)cccc2[N+](=O)[O-])c1OC`, with 108%. Take `O[N+]1=CC=CCC1=S.On1ccccc1=S.[Zn]`: the growth was -75.8% (active).

`Nc1ccccc1C(=O)Nc1ccc(Cl)cc1Cl`: the growth is 94.5%. In the case of `Oc1cccc2ccc(N/N=C/c3cc(CN4CCOCC4)c(O)c4ncccc34)nc12`, the growth was -24.6% (active). In the case of `O=c1cc(-c2cccnc2)oc2c1ccc1ccccc12`, the growth was 65%.

With `N#CC(C#N)=C(C#N)c1c[nH]c2ccccc12`, the growth was 38.8%. Then `CCN(CCO)CC(C)Nc1ccc([N+](=O)[O-])c2sc3ccccc3c(=O)c12` (stereo not given), with 21%. Then `O=C1C=C(OCC=C(C(F)(F)F)C(F)(F)F)c2ccccc2C1=O`, with -51.2% (active); and `COc1c(O)cc2oc3cc(O[C@@H]4OC(C)[C@@H](O)[C@H](O)C4O)c(CC=C(C)C)c(O)c3c(=O)c2c1CC=C(C)C` (stereo not given in full), with 82.5%.

With `CC12CCC(CC1)C(C)(C)O2`, the growth is 108%.

In the case of `CCOC(=O)c1c(NC(=O)c2cccc(C(F)(F)F)c2)sc2c1CCC(=O)C2`, the growth is -9.5% (active).

For `Cc1cc(N2CCN(CC(=O)Nc3ccc4c(ccn4C)c3)CC2)nc(N2CCCCCC2)n1`, the growth is 65.1%. Take `Cc1cccc[n+]1CCC[n+]1ccccc1C`: the growth was 103%. The same measure for `C=CCNCCCN1C(=O)c2ccc3c4c(ccc(c24)C1=O)C(=O)N(CCCNCC=C)C3=O`: -88.5% (active); for `N[C@H]1CCC[C@@H]1NCCCCN1C(=O)c2cccc3cccc(c23)C1=O`: 50.4%. Then `O=C(c1nn(-c2ccccc2)c2c1CC(NCc1ccc(F)cc1)CC2)N1CCCCC1` (stereo not given), with 97%; and `COc1ccc(NC(=O)c2cc3ccccc3nc2Nc2cc(OC)c(OC)c(OC)c2)cc1`, with 75.2%; and `COc1ccc(/C=C2\Oc3cc(OCCCCCN4CCCCC4)ccc3C2=O)cc1OC`, with 57.6%. With `CN1C(=O)N(C)C2C1NN=c1s/c(=C\c3ccsc3)c(=O)n12` (stereo not given), the growth is 34.3%. `Cc1cccc(NC(=O)Nc2ccc(-n3cnc4cc(-c5ccc(O)cc5)ccc43)cc2)c1`: the growth is 38.4%. The same measure for `O=c1cc(NC2CCN(CCCc3ccccc3)CC2)c2cc(Cl)ccc2o1`: -13.1% (active). Regarding `Cc1ccsc1-c1ccc2c(c1)COC2(CCCN(C)C)c1ccc(F)cc1` (stereo not given), the growth is -8.34% (active).

For `Clc1ccc(/C=C/c2nc(Nc3ccc(Cl)cc3)c3ccccc3n2)cc1`, the growth is 110%. Then `O=C(CSc1nc2ccccc2c(=O)n1-c1ccccc1)N/N=C/c1ccc(Oc2ccc(Cl)cc2)cc1`, with 71.6%; and `CS(=O)(=O)c1ccc2c(c1)c1c(n2C(=O)c2ccc(Cl)cc2)CCCC1`, with 27.7%. Regarding `O=C(Nc1ccc2ncnc(Nc3ccc(F)c(Cl)c3)c2c1)c1ccccc1`, the growth is -8.33% (active).
